# Sampled rows, rich in hits. Any-hit rate of the full collection: about 11%.
# Pf growth 96h: P. falciparum growth inhibition at 96 hour, primary screen for plastid delayed-death inhibitors; P. falciparum luciferase reporter growth, 96 h; Potency, µM (doses to about 28.7 µM), for inactives: at the top dose activity change, negative = inhibition, actives largely listed as inhibitors; 6.9% of 320,000 active
#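 P. falciparum expressing integrated firefly luciferase, in erythrocytes at 2% hematocrit, 0.05% parasitemia, incubated with compounds 96 h at 37 C, 5% CO2. Growth inhibition read as loss of luminescence; two-generation exposure targets delayed-death apicoplast inhibitors.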
# Pf growth 48h: P. falciparum growth inhibition at 48 hours (one generation); Potency, µM (doses to about 28.7 µM), for inactives: at the highest dose activity change, negative = inhibition, most hits filed as inhibitors; AID 504832; P. falciparum luciferase growth in erythrocytes, 48 h; 5.9% of 310,000 active
#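 Parasite viability was followed by luminescence of a genomically integrated firefly luciferase. Cultures held 0.1% parasitemia at 2% hematocrit (final), incubated under 5% CO2 at 37 C.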
# AMA1 RON2 block: disrupts binding of P. falciparum AMA1 to RON2; AlphaScreen AMA1-biotinylated RON2 peptide binding; AID 720542; Potency, µM (titrated, usually from 58.2 µM), for the others: at the highest dose activity change, negative = inhibition, usual class: inhibitors; 0.2% of 360,000 active;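 note: 0% = vehicle wells and -100% = peptide control; nearly all actives have a fitted effect of over 45% in size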
#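 AMA1 (3D7) with his tag at 25 nM final met compounds first, then biotinylated RON2 peptide at 25 nM; detection used donor plus acceptor beads, 10 µg/mL apiece, read by AlphaScreen after 30 min at room temperature.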
# HCV inh: HCV inhibition; Huh7.5.1 HCVcc-Cre infection, luciferase reporter, 44 h; 3.4% of 340,000 active; Potency, µM (titrated, usually from 41.8 µM), without a hit: at the top dose activity change, negative = inhibition, hits mostly inhibitors
#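 Infectious HCV cell culture screen: compound-treated cells (1,000/well, pre-plated 4 h) are infected with HCVcc-Cre at roughly 0.5 moi and grown 44 h. Infection is quantified by luciferase signal after 15 min substrate incubation at room temperature.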
# An asterisk follows results filed as active; ? = inconclusive; · = not tested or not shown; [ ] = dose if it differs, or a comment. Calls come from the whole dose curve; as a rule, active = well fitted curve in the direction sought with a large enough effect; inconclusive = small, poorly fitted or top-dose-only effect, or another doubt; inactive = no such curve, though single readings can be large; an effect the other way counts as inactive or inconclusive. Unless noted, % is set by controls: 0 for no effect and ±100 for the full control effect; potency is the fitted concentration of half-maximal effect.
SMILES,Pf growth 96h,Pf growth 48h,AMA1 RON2 block,HCV inh
COc1ccc(-c2c(-c3cc(OC)cc(OC)c3)n(C)c3ccc(-c4ccc5[nH]ccc5c4)cc23)cc1,?,-26.0%,25.0%,?
COc1ccc(Cn2c(N)c(C(=O)NCc3ccco3)c3nc4ccccc4nc32)cc1OC,3.7µM*,?,37.0%,7.08µM*
C=CCN1C(c2cccc(C(F)(F)F)c2)=CS/C1=C(/C#N)c1nnc(N2CCOCC2)n1-c1ccccc1,11.7µM*,10.4µM*,-16.4%,?
CCOC(=O)/C(=C/C=C1\Sc2ccccc2N1CC)C(C)=O,46.2%,?,-12.4%,?
CCN1/C(=C/C=C/c2oc3ccc(-c4ccccc4)cc3[n+]2CC)Oc2ccc(-c3ccccc3)cc21,-22.5%,0.928µM*,?,0.891µM*
COc1ccc(CNC(=O)C(=O)NCC2OCCN2S(=O)(=O)c2ccc3c(c2)OCCO3)cc1 (stereo not given),-28.3%,-2.2%,1.3%,-7.1%
CCOC(=O)[C@]12CCC=C1N(CCC1=CCCCC1)C(=O)[C@H](CC(=O)NCc1cccs1)C2,·,·,-8.8%,·
COc1ccc(CCC(=O)Nc2nnc(C(F)(F)F)s2)cc1,14.7µM*,?,-10.1%,7.2%
C=C(C)C1CC=C(C)/C(=N/NC(=O)COc2ccc(C)cc2)C1 (stereo not given),-8.4%,-6.7%,9.5%,5.1%
C=Cn1ccnc1P(=S)(c1nccn1C=C)c1nccn1C=C,?,?,-3.6%,11.9%
Cn1c(CNC(=O)c2ccco2)nnc1SCCOc1ccccc1,1.3%,7.2%,17.3%,-1.1%
O=C1N(c2cccc(Cl)c2)C(c2cccnc2)N2CCCN12 (stereo not given),13.1µM*,4.5%,6.7%,4.8%
CCNC(=O)c1ccc2c(c1)C1C3CCC(C3)C1C(c1ccccc1)N2 (stereo not given),49.8%,7.38µM*,-18.9%,10.1%
Cc1ccc(Cn2nnc3c(=O)[nH]c(C4CCN(C(=O)c5cccs5)CC4)nc32)cc1,-0.5%[5.75 µM],13.1µM*,6.3%,-4.4%
O=C(Nc1cccc(S(=O)(=O)N2CCCCC2)c1)C1CC(=O)N(c2ccc3c(c2)OCCO3)C1 (stereo not given),?,?,-10.7%,12.6µM*
CC1CCCN(C(=O)COC(=O)c2cc([N+](=O)[O-])ccc2N2CCOCC2)C1 (stereo not given),-4.9%,-21.5%,0.5%,31.6µM*
CC1(C(=O)Nc2cccc3cccnc23)CCN1Cc1ccc(-c2ccccc2)o1 (stereo not given),·,·,79.6%,·
C=CCN(CC=C)CCCOc1ccc(Br)cc1Cl,100.5%,25.9%,-17.1%,-1.8%
O=C(CN1CCCc2ccccc21)Nc1cccc(S(=O)(=O)N2CCCC2)c1,·,·,-12.0%,·
NC(=O)Nc1ccc(C(=O)OCC(=O)Nc2ccc(Cl)cn2)cc1,39.3%,-6.0%,-17.1%,6.1%
O=[N+]([O-])c1ccc(-c2ccc(/C=N/Nc3nc(NCc4ccccc4)nc(N4CCOCC4)n3)o2)cc1,?,1.47µM*,-14.4%,?
CCCCc1ccc(N/C(N)=N/c2nc(C)cc(C)n2)cc1,4.15µM*,?,6.1%,-83.6%
COC(=O)C1=C(c2cccc(C#N)c2)C[C@@H]2CC[C@H]1N2C(=O)NCCOc1ccccc1,-0.8%,?,3.0%,-1.8%
O=c1c(C(c2ccc(O)cc2)c2c(O)nc3n(c2=O)CCCS3)c(O)nc2n1CCCS2,?,2.94µM*,-3.0%,21.5%
Cc1nc(C(=O)NNC(=O)c2c(-c3c(Cl)cccc3Cl)noc2C)cs1,?,?,126.6%,?
SMILES,Pf growth 96h,Pf growth 48h,AMA1 RON2 block,HCV inh
CC1(C)CC(=O)c2cc(OCC(=O)N3CCCCCC3)ccc2O1,13.1µM*,?,1.2%,6.4%
CCOCCCNC(=O)c1ccc(-n2c(=S)[nH]c3ccccc3c2=O)cc1,0.5%,23.0%,43.2%,12.5%
CC(CCN1C(Nc2ccccc2)=NC[C@@H]1C)c1ccccc1 (stereo not given in full),-15.7%,-23.1%,-3.8%,-28.7%
c1ccc2c(c1)Nc1cc3ccccc3cc1S2,1.85µM*,-20.9%,-18.7%,7.7%
COc1cc(C(=O)Nc2nc3ccccc3s2)ccc1OCc1c(C)noc1C,?,11.7µM*,3.3%,?
COc1ccc(OC)c(/C=N/NC(=O)CNC(=O)c2ccc(S(=O)(=O)N3CCOCC3)cc2)c1,-8.8%,10.4%,9.5%,26.5%
C=C1C(O)[C@@H]2O[C@]3(CC[C@H](/C=C/C(C)[C@@H]4CC(C)=CC5(O[C@H](C[C@@](C)(O)CO)CCC5O)O4)O3)CC[C@H]2O[C@@H]1C(O)CC(C)[C@H]1OC2(CCCCO2)CCC1C (stereo not given in full),·,·,39.4%,1.41µM*
Cc1ccc(S(=O)(=O)N2CCCCC2)cc1NC(=O)c1ccc(=O)[nH]c1,·,·,-2.9%,·
Cc1ccc(NC(=O)CCl)c(C)c1,10.4µM*,1.85µM*,3.5%,?
CCCCN(C)C(=O)c1[nH]c(C(F)(F)F)nc1-c1ccccc1,·,·,-6.9%,·
S=C1Nc2ccccc2Sc2ccccc21,?,-25.3%,48.5%,-8.9%
O=C(COC(=O)c1cc([N+](=O)[O-])ccc1N1CCOCC1)c1ccccc1,-2.9%,-18.9%,-4.4%,?
